Sampled rows, rich in hits. Any-hit rate of the full collection: about 7.9%.
HCV inhibitor: inhibitors of hepatitis C virus infection. Potency, µM (doses to about 41.8 µM), without a hit: at the highest dose activity change, negative = inhibition, hits mostly inhibitors. AID 651820. Huh7.5.1 HCVcc-Cre infection, luciferase reporter, 44 h. 340,000 tested, 3.4% active; active = well fitted inhibition curve with a large enough effect; inconclusive = small, poorly fitted or top-dose-only effect, or another doubt; inactive = no such curve, though single readings can be large or run the other way; also: potency is read from the fitted curve at half-maximal effect
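Antiviral activity was scored by luciferase reporter output from cells infected with HCVcc-Cre (~0.5 moi) in presence of compound, 44 h infection period, cells seeded 1,000/well 4 h prior.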
HCMV antiviral: blocks human cytomegalovirus replication | 410,000 tested, 4.5% active | activity change, negative = inhibition, % at 57.5 µM | HFF cells, HCMV-luciferase reporter, 72 h; hits give low values | AID 1259415; in the data active = activity change below about -60%; inconclusive = no clear call, values can overlap the other calls; inactive = above about -39%
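Steps: HFFs plated, 16 h 37C; compounds added; HCMV-luciferase added to MOI 1 PFU/cell; 72 h 37C; OneGlo reagent, 5 min room temperature; luminescence read, normalized to controls.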
FMDV antiviral: antivirals against foot and mouth disease virus | 410,000 tested, 1.2% active | AID 1159524 | Potency, µM (titrated, usually from 57.9 µM), for inactives: top-dose activity change, negative = inhibition, most hits filed as inhibitors | FMDV antiviral cell-based qHTS; calls by dose curve; tested in HEK293T cells; also: read-out not given here; potency is read from the fitted curve at half-maximal effect; nearly all actives have a fitted effect of over 45% in size
MARV entry inh: inhibitors of Marburg virus binding or cell entry. Marburg virus pseudotyped entry inhibition, cell reporter. Potency, µM (top dose mostly 37.8 µM), for inactives: at the top dose activity change, negative = inhibition, most hits filed as inhibitors. 300,000 tested, 1.8% active. AID 540276; calls by dose curve; tested in HEK293 cells; also: potency is read from the fitted curve at half-maximal effect
Lassa entry inh: Lassa virus entry inhibition. Lassa virus pseudotype entry inhibition, cell reporter. Potency, µM (titrated, usually from 37.9 µM), for the others: top-dose activity change, negative = inhibition, usual class: inhibitors. 300,000 tested, 1.2% active; calls by dose curve; tested in HEK293 cells; also: potency is read from the fitted curve at half-maximal effect; nearly all actives have a fitted effect of over 50% in size
The depositor's hits bear a star; ? = inconclusive; · = no result given; ! = not active in a repeat; [ ] = another dose, or the depositor's remark. % is scaled to controls: 0 for no effect and ±100 for the full control effect.

SMILES	HCV inhibitor	HCMV antiviral	FMDV antiviral	MARV entry inh	Lassa entry inh
O=S1(=O)C=C(Sc2nnc(-c3ccccc3)o2)c2ccccc21	10µM*	·	10µM*	5.8µM*	21µM*
NC1=NC[C@H](Cc2ccc(O)cc2)N1CCCCC1CCCCC1	4%[8.37 µM]	-90*	?	·	·
CCNS(=O)(=O)c1ccc(CCC(=O)Nc2cc(Cl)ccc2Oc2ccccc2)cc1	10µM*	?	?	?	?
COc1ccc(N2CC(C)(C)C[C@@H]2/C=C/C(=O)OC(C)(C)C)cc1	·	-13	·	·	·
CCCCc1ccc(NC(=S)NCc2cccs2)cc1	-29%	-80*	45%	-26%	-10%
COc1cccc(/C=N/NC(=O)CNC(=O)C(c2ccccc2)c2ccccc2)c1O	?	17	39%	?	10µM*
O=C(NN=C1c2ccccc2-c2ccccc21)c1ccccc1	?	-27	-1%	0%	·
CC(=O)Nc1ccc(S(=O)(=O)Oc2ccc(C(=S)N3CCC(O)CC3)cc2)cc1	?	-72*	?	?	4%
O=C(c1ccc(S(=O)(=O)N2CCCCCC2)cc1)N1CCN(Cc2ccccc2)CC1	?	-14	?	·	·
O=C(CNCc1ccccc1Cl)Nc1ccccc1N1CCCCC1	?	-12	-22%	?	20%[46.1 µM]
COc1ccc(C2=Nn3c(nnc3-c3ccccc3)SC2)cc1OC	-5%	4	-8%	-30%	-27%
C=CCCC(=O)Nc1nc(C)c(-c2csc(Nc3cc(OC)ccc3OC)n2)s1	3.2µM*	-1	-20%	·	·
c1ccc(-c2nc3nonc3nc2-c2ccccc2)cc1	?	-78*	?	?	-26%
O=C(N/N=C/c1ccc(F)cc1)c1sccc1OCc1ccc(F)cc1	?	?	9%	2.2µM*	?
COc1cc(C(=O)Nc2cc(C)ccc2OCc2cc(=O)n3c(C)csc3n2)cc(OC)c1OC	·	-20	3%	·	9%[46.1 µM]
CCNC(=O)CSC1=N/C(=C\c2ccc(O)c(OCC)c2)C(=O)N1c1ccc(OC(F)F)cc1	-20%	-70*	12%	9%[46.1 µM]	-8%[46.1 µM]
CCOC(=O)c1c(C)[nH]c(C(=O)OCc2c(C)noc2C)c1C	11µM*	-33	?	?	-2%
CC(C)(C)OC(=O)N1CCc2nc3ccccc3c(N)c2C1=O	·	-10	·	·	·
Cc1ccc(-c2nc3ncccc3o2)cc1NC(=O)c1ccc2c(c1)OCO2	5%	15	-11%	2%[46.1 µM]	-1%
CC(=O)Oc1ccccc1C(=O)N(C1CCCCC1)C1CCCCC1	?	7	?	·	·
COc1ccc(/C=N/NC(=O)COc2ccccc2-c2ccccc2)cc1	5.6µM*	-68*	?	?	?
N=c1c2c(-c3ccccc3)c(-c3ccccc3)n(Cc3ccco3)c2ncn1CCN1CCOCC1	?	-33	-2%	10µM*	?
O=C(CCC(=O)c1cccs1)NCc1cccc(C(F)(F)F)c1	24%	-27	6%	10%	-10%
O=C(NNc1c(Cl)cccc1Cl)c1sccc1Cl	12%	-75*	4%	-1%	-3%
CC1COCC(C)N1C(=O)c1cccnc1 (centres undefined)	·	-7	-8%	·	·
SMILES	HCV inhibitor	HCMV antiviral	FMDV antiviral	MARV entry inh	Lassa entry inh
Cc1c(Cl)cccc1NC(=O)CC(c1cccs1)N1Cc2ccccc2C1=O (centres undefined)	·	-15	-1%	·	-1%[46.1 µM]
O=C(C[n+]1ccc(/C=C/c2ccccc2)cc1)c1ccc2c(c1)OCCO2	?	-83*	-23%	?	?
CCC(C)(C)n1nnnc1C(c1cc2cc(C)cc(C)c2[nH]c1=O)N1CCCC1 (centres undefined)	?	-5	18%	?	4%
OC[C@H]1O[C@@H](O[C@@H]2[C@@H](CO)O[C@](O)(CO)[C@H]2O)[C@H](O)[C@@H](O)[C@H]1O	·	·	5%	·	·
COCCNC(=O)c1ccc2c(Cl)c3c(nc2c1)CCC3	-11%	48	34%	?	14%
Cn1c2ccccc2c2cc(/C=N/NC(=O)c3cc(O)ccc3O)ccc21	10µM*	16	20µM*	-8%	?
O=C(Nc1nnc(C2CC2)o1)c1ccc(S(=O)(=O)N2CCCCC2)cc1	-5%	-61*	3%	-23%[46.1 µM]	-7%[46.1 µM]
CCCC1CC(C)(c2csc(Nc3ccc(OCC)cc3)n2)OC1=O (centres undefined)	?	-89*	-21%	·	·
Cc1ccc2c(c1)nnn2C1CCN(S(=O)(=O)c2ccc(C(=O)N(C)C3CCCCC3)cc2)CC1	13µM*	?	3%	?	?
COc1cc(C)c(S(=O)(=O)NOCc2ccccc2)c(C)c1C	?	-18	48%	·	·
CC(C)(C)n1ncc2c(=O)n(CC(=O)OCc3ccccc3)cnc21	12%	?	14µM*	?	?
COC(=O)C1=C(C)N(Cc2ccco2)C(=O)NC1c1ccc(Br)cc1 (centres undefined)	·	·	·	?	3%[14.3 µM]
NNC(=O)CCN(Cc1ccco1)S(=O)(=O)c1ccc(Cl)cc1	-27%	-67*	-15%	·	·
COc1cc2oc(=O)c(CC(=O)N3CCCCC3)c(C)c2cc1OC	·	-15	16%	12%[46.1 µM]	7%[46.1 µM]
C=CCN1C(=O)/C(=C/c2cc(C)n(-c3cccnc3)c2C)C(=O)NC1=S	25%	-14	35µM*	32%	1%
CC(C)C[C@H](NC(=O)c1nc[nH]c1C(=O)NC(c1ccccc1)c1ccccc1)C(=O)OCc1ccccc1	?	18	0%	·	·
COc1ccc2ncc(S(=O)(=O)c3ccccc3)c(N3CCN(c4ccccc4)CC3)c2c1	?	-68*	?	?	?
Cc1cccc(C(=O)N2CCc3cc(CNS(=O)(=O)c4cccs4)ccc32)c1	·	-62*	?	·	?
Cc1ccc2c(c1)c(Sc1ccccc1)c(CC(=O)O)n2C	-1%	-15	-5%	9%	6%
Cc1ccc2[nH]c3c(N4CCN(Cc5ccccc5)CC4)ncnc3c2c1	?	-107*	11µM*	?	?
COc1ccc(CCNC(=O)c2c(O)nc3ccccn3c2=O)cc1OC	·	-15	-8%	-2%[46.1 µM]	·
c1ccc(Cn2nnc3c(N4CCc5ccccc5C4)ncnc32)cc1	-24%	-6	-9%	-4%	2%

Bioassay records deposited in PubChem by National Center for Advancing Translational Sciences (NCATS).
